Binding signal data for eight sequences are collected here from PMC7862700, “An all-to-all approach to the identification of sequence-specific readers for epigenetic DNA modifications on cytosine”.

Holding throughout (test): DAPPL (digital affinity profiling via proximity ligation, sequencing); 10 mM Tris-HCl pH 7.5, 50 mM NaCl, 1 mM DTT, 4% glycerol, room temperature, 30 min; GST-TFs on glutathione beads, 16-mer random dsDNA library, 0.1% formaldehyde crosslink after washing; high values mean tight binding
One assay addresses T1, FEV (Homo sapiens, UniProt Q99581 1-238).
T1 sequence: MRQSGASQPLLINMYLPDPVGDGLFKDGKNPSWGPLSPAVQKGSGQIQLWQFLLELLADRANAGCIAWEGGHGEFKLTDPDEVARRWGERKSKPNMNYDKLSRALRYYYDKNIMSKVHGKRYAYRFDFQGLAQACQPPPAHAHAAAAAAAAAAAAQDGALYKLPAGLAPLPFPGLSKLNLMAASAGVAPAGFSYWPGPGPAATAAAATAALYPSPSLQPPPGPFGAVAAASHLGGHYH
As to conditions: protein: recombinant; tags: N-terminal GST; dsDNA, one strand shown. In a few lines: (§1)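 Yeast served to express human transcription factors as GST fusions, which were then captured on glutathione beads and labelled with DNA barcodes. Pooled with a tag-only sample, they were incubated with 200 nmole of a 16-mer random double-stranded DNA library for 30 min at room temperature in Tris/NaCl/DTT/glycerol buffer, washed, crosslinked with 0.1% formaldehyde, ligated by proximity, amplified by PCR and sequenced. Dividing each hexamer's read frequency for a factor by its frequency for the tag-only sample gives the binding signal.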

The next assay addresses ETV5 (Homo sapiens, UniProt P41161 1-510). As to conditions: protein: recombinant; tags: N-terminal GST; dsDNA, one strand shown. In a few lines:
as §1

The target of a further assay is HSF1 (Homo sapiens, UniProt Q00613 1-529). As to conditions: protein: recombinant; tags: N-terminal GST; chain copies: 3; dsDNA, one strand shown. Summed up: as §1
HSF1, sequence (Q00613 whole entry): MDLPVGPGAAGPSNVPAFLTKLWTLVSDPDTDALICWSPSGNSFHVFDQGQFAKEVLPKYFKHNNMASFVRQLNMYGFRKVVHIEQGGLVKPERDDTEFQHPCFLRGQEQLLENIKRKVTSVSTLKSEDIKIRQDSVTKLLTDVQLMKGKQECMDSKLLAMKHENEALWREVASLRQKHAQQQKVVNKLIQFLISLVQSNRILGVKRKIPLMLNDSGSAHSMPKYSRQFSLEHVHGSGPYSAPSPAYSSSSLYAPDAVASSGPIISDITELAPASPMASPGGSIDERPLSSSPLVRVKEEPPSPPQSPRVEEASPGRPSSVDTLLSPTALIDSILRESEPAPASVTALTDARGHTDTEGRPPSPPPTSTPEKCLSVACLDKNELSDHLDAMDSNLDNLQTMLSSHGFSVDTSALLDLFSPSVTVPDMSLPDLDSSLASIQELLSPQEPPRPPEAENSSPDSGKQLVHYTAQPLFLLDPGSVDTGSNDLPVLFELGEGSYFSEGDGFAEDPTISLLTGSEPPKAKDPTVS
Another assay concerns the target T2, SPIC (Homo sapiens, UniProt Q8N5J4 1-248).
T2 sequence: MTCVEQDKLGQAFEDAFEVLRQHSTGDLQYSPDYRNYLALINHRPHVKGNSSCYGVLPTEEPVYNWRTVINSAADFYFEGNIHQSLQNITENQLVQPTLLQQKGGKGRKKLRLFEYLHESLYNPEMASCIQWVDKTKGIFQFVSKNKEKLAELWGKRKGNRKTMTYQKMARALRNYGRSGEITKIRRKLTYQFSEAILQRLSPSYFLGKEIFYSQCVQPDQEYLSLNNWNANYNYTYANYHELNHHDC
As to conditions: protein: recombinant; tags: N-terminal GST; dsDNA, one strand shown. In a few lines:
as §1

Another assay concerns the target ELF4 (Homo sapiens, UniProt Q99607 1-663). As to conditions: protein: recombinant; tags: N-terminal GST; dsDNA, one strand shown. In a few lines:
as §1

The target of the next assay is T3, ELK4 (Homo sapiens, UniProt P28324-2 1-405).
T3 sequence: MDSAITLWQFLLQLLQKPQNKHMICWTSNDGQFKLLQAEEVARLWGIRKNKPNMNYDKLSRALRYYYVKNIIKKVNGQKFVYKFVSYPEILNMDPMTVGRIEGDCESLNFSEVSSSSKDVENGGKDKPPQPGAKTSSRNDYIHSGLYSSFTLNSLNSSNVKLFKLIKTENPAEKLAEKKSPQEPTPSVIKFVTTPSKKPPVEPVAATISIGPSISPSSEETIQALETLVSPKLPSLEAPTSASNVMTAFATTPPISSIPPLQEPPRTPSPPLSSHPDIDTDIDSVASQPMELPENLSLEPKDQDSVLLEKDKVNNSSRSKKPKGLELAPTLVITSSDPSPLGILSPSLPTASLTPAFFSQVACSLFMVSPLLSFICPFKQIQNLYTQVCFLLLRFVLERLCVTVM
The note with it: protein: recombinant; tags: N-terminal GST; dsDNA, one strand shown. In a few lines: as §1

The target of the next assay is T4, ETV2 (Homo sapiens, UniProt O00321 1-342).
T4 sequence: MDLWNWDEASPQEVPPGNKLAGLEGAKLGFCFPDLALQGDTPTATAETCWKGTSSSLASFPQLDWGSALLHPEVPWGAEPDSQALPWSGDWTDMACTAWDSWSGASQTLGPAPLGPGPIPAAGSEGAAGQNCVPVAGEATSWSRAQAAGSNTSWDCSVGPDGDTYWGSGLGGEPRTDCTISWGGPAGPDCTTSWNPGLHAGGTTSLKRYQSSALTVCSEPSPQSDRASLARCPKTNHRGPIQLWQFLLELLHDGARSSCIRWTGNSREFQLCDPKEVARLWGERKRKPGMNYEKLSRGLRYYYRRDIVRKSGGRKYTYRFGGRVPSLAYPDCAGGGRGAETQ
As to conditions: protein: recombinant; tags: N-terminal GST; dsDNA, one strand shown. Summed up:
as §1

A further assay concerns the target T5, ELF3 (Homo sapiens, UniProt P78545 1-371).
T5 sequence: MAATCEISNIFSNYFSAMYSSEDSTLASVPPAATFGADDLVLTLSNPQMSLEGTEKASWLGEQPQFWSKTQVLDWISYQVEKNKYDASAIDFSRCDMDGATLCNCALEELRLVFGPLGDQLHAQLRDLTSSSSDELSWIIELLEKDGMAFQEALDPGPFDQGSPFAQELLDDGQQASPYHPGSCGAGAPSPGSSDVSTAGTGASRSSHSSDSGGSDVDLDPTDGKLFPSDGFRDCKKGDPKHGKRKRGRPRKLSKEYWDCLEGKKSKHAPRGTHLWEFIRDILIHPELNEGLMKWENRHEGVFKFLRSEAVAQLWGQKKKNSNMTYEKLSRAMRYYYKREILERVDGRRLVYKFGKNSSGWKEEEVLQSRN
As to conditions: protein: recombinant; tags: N-terminal GST; dsDNA, one strand shown. In a few lines: as §1

A further assay concerns the target CRX (Homo sapiens, UniProt O43186 1-299). The note with it: protein: recombinant; tags: N-terminal GST; dsDNA, one strand shown. In a few lines: as §1
The target in another assay is ETV1 (Homo sapiens, UniProt P50549 1-477). As to conditions: protein: recombinant; tags: N-terminal GST; dsDNA, one strand shown. Summed up: as §1
ETV1, sequence (P50549 whole entry): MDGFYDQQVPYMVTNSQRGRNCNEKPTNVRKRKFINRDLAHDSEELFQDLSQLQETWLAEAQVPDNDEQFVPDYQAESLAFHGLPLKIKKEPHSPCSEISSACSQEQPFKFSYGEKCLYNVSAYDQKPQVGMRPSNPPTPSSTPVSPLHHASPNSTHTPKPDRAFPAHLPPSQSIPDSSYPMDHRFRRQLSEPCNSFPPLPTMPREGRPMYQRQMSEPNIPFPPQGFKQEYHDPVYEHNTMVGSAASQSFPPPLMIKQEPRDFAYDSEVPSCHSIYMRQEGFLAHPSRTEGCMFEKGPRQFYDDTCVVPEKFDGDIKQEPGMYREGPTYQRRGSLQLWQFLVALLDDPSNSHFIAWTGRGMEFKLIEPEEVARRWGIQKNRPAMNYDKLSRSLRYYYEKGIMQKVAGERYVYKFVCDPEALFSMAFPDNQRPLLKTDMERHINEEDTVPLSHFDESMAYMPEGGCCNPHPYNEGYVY

ELF4, sequence (Q99607 whole entry): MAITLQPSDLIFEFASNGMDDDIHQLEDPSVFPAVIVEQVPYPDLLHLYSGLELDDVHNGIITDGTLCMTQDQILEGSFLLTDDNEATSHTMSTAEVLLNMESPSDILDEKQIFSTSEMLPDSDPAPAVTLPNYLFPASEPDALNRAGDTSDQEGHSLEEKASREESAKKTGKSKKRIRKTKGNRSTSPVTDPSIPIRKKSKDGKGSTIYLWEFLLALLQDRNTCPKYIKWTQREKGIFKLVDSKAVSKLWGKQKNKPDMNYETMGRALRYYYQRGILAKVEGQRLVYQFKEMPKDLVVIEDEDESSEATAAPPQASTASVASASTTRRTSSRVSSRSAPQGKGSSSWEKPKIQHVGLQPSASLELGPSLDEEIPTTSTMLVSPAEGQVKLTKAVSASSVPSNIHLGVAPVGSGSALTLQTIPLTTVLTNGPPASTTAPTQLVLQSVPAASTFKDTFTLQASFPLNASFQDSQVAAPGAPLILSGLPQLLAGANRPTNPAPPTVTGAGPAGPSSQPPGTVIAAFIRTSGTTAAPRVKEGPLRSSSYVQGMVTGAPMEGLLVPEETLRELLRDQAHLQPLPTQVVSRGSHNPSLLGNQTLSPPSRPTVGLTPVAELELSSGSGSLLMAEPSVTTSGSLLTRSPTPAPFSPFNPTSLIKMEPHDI
ETV5, sequence (P41161 whole entry): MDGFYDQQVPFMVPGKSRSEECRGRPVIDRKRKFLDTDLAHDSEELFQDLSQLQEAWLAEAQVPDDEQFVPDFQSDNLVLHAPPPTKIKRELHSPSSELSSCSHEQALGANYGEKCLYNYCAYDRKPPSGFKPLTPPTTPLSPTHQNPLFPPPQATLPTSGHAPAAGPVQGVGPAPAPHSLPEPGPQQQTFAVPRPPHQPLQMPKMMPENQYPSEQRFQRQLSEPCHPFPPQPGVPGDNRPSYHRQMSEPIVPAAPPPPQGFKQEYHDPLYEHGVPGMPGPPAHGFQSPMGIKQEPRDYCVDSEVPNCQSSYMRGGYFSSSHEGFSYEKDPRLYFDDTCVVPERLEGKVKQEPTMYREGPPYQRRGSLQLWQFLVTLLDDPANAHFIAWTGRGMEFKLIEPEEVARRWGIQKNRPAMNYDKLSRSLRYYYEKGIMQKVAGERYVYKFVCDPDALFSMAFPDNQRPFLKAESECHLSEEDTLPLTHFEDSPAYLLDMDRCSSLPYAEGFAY
CRX, sequence (O43186 whole entry): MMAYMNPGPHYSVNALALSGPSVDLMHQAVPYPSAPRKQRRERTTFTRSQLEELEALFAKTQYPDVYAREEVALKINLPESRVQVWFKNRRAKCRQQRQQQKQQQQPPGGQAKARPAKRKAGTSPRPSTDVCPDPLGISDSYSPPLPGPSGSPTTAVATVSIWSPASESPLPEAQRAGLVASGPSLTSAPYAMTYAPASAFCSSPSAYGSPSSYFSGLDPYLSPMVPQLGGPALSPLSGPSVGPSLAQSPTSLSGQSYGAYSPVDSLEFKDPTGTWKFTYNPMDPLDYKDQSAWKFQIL

On to TTCTCT, for which the binding signal with FEV is 1.22 fold enrichment (6-mer frequency, TF over GST control); with ETV5 it was 1.24 fold enrichment (6-mer frequency, TF over GST control); in the assay with HSF1, 1.84 fold enrichment (6-mer frequency, TF over GST control); in the assay with SPIC, 1.16 fold enrichment (6-mer frequency, TF over GST control); in the assay with ELF4, 1.26 fold enrichment (6-mer frequency, TF over GST control); with ELK4, 1.33 fold enrichment (6-mer frequency, TF over GST control). For the same sequence, the binding signal is 1.29 fold enrichment (6-mer frequency, TF over GST control) in the assay with ETV2; 1.37 fold enrichment (6-mer frequency, TF over GST control) in the assay with ELF3; 1.49 fold enrichment (6-mer frequency, TF over GST control) in the assay with CRX; 1.36 fold enrichment (6-mer frequency, TF over GST control) in the assay with ETV1.

For the sequence ATCTTC, the binding signal in the assay with FEV was 1.39 fold enrichment (6-mer frequency, TF over GST control); with ETV5 it was 1.6 fold enrichment (6-mer frequency, TF over GST control); with HSF1, 2.15 fold enrichment (6-mer frequency, TF over GST control); with SPIC, 1.49 fold enrichment (6-mer frequency, TF over GST control); in the assay with ELF4, 1.31 fold enrichment (6-mer frequency, TF over GST control); in the assay with ELK4, 1.56 fold enrichment (6-mer frequency, TF over GST control). The binding signal with ETV2 was 1.75 fold enrichment (6-mer frequency, TF over GST control); with ELF3, 1.69 fold enrichment (6-mer frequency, TF over GST control); in the assay with CRX it was 1.98 fold enrichment (6-mer frequency, TF over GST control); with ETV1 it was 1.63 fold enrichment (6-mer frequency, TF over GST control).

For TTGCCT, the binding signal in the assay with FEV was 1.19 fold enrichment (6-mer frequency, TF over GST control); with ETV5, 1.22 fold enrichment (6-mer frequency, TF over GST control); with HSF1, 1.13 fold enrichment (6-mer frequency, TF over GST control); in the assay with SPIC, 1.42 fold enrichment (6-mer frequency, TF over GST control); in the assay with ELF4 it was 1.29 fold enrichment (6-mer frequency, TF over GST control); with ELK4, 1.2 fold enrichment (6-mer frequency, TF over GST control). Further, the binding signal with ETV2 is 1.19 fold enrichment (6-mer frequency, TF over GST control); with ELF3, 1.42 fold enrichment (6-mer frequency, TF over GST control); with CRX, 1.16 fold enrichment (6-mer frequency, TF over GST control); with ETV1 it was 1.37 fold enrichment (6-mer frequency, TF over GST control).

As to ACCCTA, the binding signal was 1.22 fold enrichment (6-mer frequency, TF over GST control) with FEV; 1.21 fold enrichment (6-mer frequency, TF over GST control) with ETV5; 1.18 fold enrichment (6-mer frequency, TF over GST control) with HSF1; 1.19 fold enrichment (6-mer frequency, TF over GST control) with SPIC; 1.26 fold enrichment (6-mer frequency, TF over GST control) in the assay with ELF4; 1.24 fold enrichment (6-mer frequency, TF over GST control) with ELK4. The binding signal is 1.27 fold enrichment (6-mer frequency, TF over GST control) with ETV2; 1.23 fold enrichment (6-mer frequency, TF over GST control) in the assay with ELF3; 1.29 fold enrichment (6-mer frequency, TF over GST control) with CRX; 1.45 fold enrichment (6-mer frequency, TF over GST control) with ETV1.

As to ATAGAT, the binding signal in the assay with FEV is 1.15 fold enrichment (6-mer frequency, TF over GST control); in the assay with ETV5, 1.11 fold enrichment (6-mer frequency, TF over GST control); in the assay with HSF1 it was 1.42 fold enrichment (6-mer frequency, TF over GST control); with SPIC it was 1.2 fold enrichment (6-mer frequency, TF over GST control); in the assay with ELF4, 1.17 fold enrichment (6-mer frequency, TF over GST control); with ELK4 it was 1.13 fold enrichment (6-mer frequency, TF over GST control). Besides, the binding signal with ETV2 was 1.19 fold enrichment (6-mer frequency, TF over GST control); with ELF3 it was 1.13 fold enrichment (6-mer frequency, TF over GST control); with CRX, 1.49 fold enrichment (6-mer frequency, TF over GST control); with ETV1 it was 1.19 fold enrichment (6-mer frequency, TF over GST control).

TTAATT: the binding signal with FEV is 1.31 fold enrichment (6-mer frequency, TF over GST control); with ETV5, 1.49 fold enrichment (6-mer frequency, TF over GST control); in the assay with HSF1, 2.23 fold enrichment (6-mer frequency, TF over GST control); with SPIC, 1.33 fold enrichment (6-mer frequency, TF over GST control); with ELF4, 1.33 fold enrichment (6-mer frequency, TF over GST control); with ELK4, 1.3 fold enrichment (6-mer frequency, TF over GST control). The binding signal with ETV2 is 1.43 fold enrichment (6-mer frequency, TF over GST control); with ELF3 it was 1.27 fold enrichment (6-mer frequency, TF over GST control); in the assay with CRX it was 3.46 fold enrichment (6-mer frequency, TF over GST control); with ETV1 it was 1.34 fold enrichment (6-mer frequency, TF over GST control).

For the sequence ATTGCG, the binding signal with FEV is 1.17 fold enrichment (6-mer frequency, TF over GST control); with ETV5 it was 1.24 fold enrichment (6-mer frequency, TF over GST control); with HSF1 it was 1.07 fold enrichment (6-mer frequency, TF over GST control); in the assay with SPIC, 1.29 fold enrichment (6-mer frequency, TF over GST control); in the assay with ELF4, 1.25 fold enrichment (6-mer frequency, TF over GST control); with ELK4, 1.14 fold enrichment (6-mer frequency, TF over GST control). Also, the binding signal with ETV2 was 1.59 fold enrichment (6-mer frequency, TF over GST control); in the assay with ELF3, 1.29 fold enrichment (6-mer frequency, TF over GST control); with CRX, 1.12 fold enrichment (6-mer frequency, TF over GST control); with ETV1 it was 1.29 fold enrichment (6-mer frequency, TF over GST control).

AATAGT: the binding signal with FEV is 1.19 fold enrichment (6-mer frequency, TF over GST control); in the assay with ETV5, 1.27 fold enrichment (6-mer frequency, TF over GST control); with HSF1, 1.21 fold enrichment (6-mer frequency, TF over GST control); with SPIC, 1.28 fold enrichment (6-mer frequency, TF over GST control); with ELF4, 1.18 fold enrichment (6-mer frequency, TF over GST control); in the assay with ELK4, 1.46 fold enrichment (6-mer frequency, TF over GST control). Further, the binding signal in the assay with ETV2 was 1.17 fold enrichment (6-mer frequency, TF over GST control); with ELF3, 1.26 fold enrichment (6-mer frequency, TF over GST control); in the assay with CRX, 1.19 fold enrichment (6-mer frequency, TF over GST control); in the assay with ETV1 it was 1.17 fold enrichment (6-mer frequency, TF over GST control).
